An excerpt weighted towards active compounds, which were near 3% of everything screened.
SARS PLP yeast – blocks SARS-CoV papain-like protease in a yeast assay; AID 485353; Potency, µM (doses to about 32.9 µM), for the others: at the top dose activity, positive = growth rescue, most hits filed as activators; 0.19% of 330,000 active; S. cerevisiae expressing SARS-CoV PLpro, growth rescue; calls by dose curve; further: 0% is about no effect; nearly all actives have a fitted effect of over 55% in size
Sm TGR block – blocks Schistosoma mansoni thioredoxin glutathione reductase; Q962Y6; purified TGR, DTNB reduction, TNB absorbance 405 nm; Potency, µM (top dose mostly 114 µM), without a hit: at the top dose activity change, negative = inhibition, usual class: inhibitors; 3% of 360,000 active; active means well fitted inhibition curve with a large enough effect; inconclusive means small, poorly fitted or top-dose-only effect; inactive means no such curve, though single readings can be large or run the other way; further: on the % scale 0 is the no-effect control and ±100 the full control effect; nearly all actives have a fitted effect of over 60% in size
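Kinetic colorimetric format: TGR-catalysed, NADPH-driven DTNB reduction monitored via TNB absorbance. Enzyme dispensed at 20 nM; compound exposure 15 min at room temperature before reaction start.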
Numbers without * were called inactive; ? = inconclusive; . = no result shown; [ ] = another dose, or the depositor's remark. Potency means the concentration at half of the fitted maximal effect.

SMILES	SARS PLP yeast	Sm TGR block
COC(=O)c1cc(NC(=S)NC(=O)c2ccccc2)ccc1N1CCOCC1	?	25µM*
COc1ccc2c(c1)c(=O)c(C(=O)c1ccc(F)cc1)cn2CC(=O)Nc1ccc2c(c1)OCCO2	.	2%
O=C(NCc1ccccc1F)C(=O)NCC(c1ccc2c(c1)OCO2)N1CCOCC1 (centres undefined)	.	-6%
O=C(c1cnn2c(C(F)(F)F)cc(-c3ccco3)nc12)N1CCc2ccccc2C1	-9%	13µM*
O=C(NC1(C(F)(F)F)NC(=O)N(Cc2ccco2)C1=O)c1cccs1 (centres undefined)	4%	35µM*
O=C1NC(=O)/C(=C\c2ccc(N3CCOCC3)o2)N1	1%	8.9µM*
O=c1ccc2cc3c([nH]c4ccc(Br)cc43)oc-2c1O	-1%	56µM*
COc1ccc(C2C(C(N)=O)=C(C)Nc3nc(SCc4ccccc4Cl)nn32)cc1OC (centres undefined)	.	-3%
O=C(NC1CCCCC1)c1cnn2c(C(F)(F)F)cc(-c3ccco3)nc12	-1%	0%
O=C(/C=C/c1ccccc1)NC(=S)Nc1ccc(N2CCOCC2)cc1	13%	-7%
Cc1cccc(-c2nc3c4ccccc4nc(N4CCN(c5cccc(Cl)c5)CC4)n3n2)c1	.	0%
CC(C)(C)C1CCc2c(sc(NC(=O)c3ccc(Cl)cc3)c2C(=O)NCc2ccco2)C1 (centres undefined)	.	2%
CCCCn1c(C)cc2c(c1=O)C1O[C@](c3ccsc3)(Cc3ccccc31)O2	0%[6.58 µM]	-31%[22.9 µM]
Cc1ccc(/C=C2\SC(=S)N(CC3CCCO3)C2=O)o1 (centres undefined)	-2%	4µM*
Cc1ccc2c(c1)-c1onc(C(=O)N3CCN(c4cccc(C)c4C)CC3)c1CO2	.	1%
Cc1cccc(C(=O)NC2CCN(C(=O)Nc3ccc(F)cc3)CC2)c1	-2%	40µM*
O=C(CSc1nnc(SCc2ccccc2)s1)N/N=C/C=C/c1ccco1	4%	40µM*
CCCc1nc(N)sc1C(=O)OCC	-30%	6%
CCOC(=O)CSc1nc2c(sc3ccccc32)c(=O)n1Cc1ccc(OC)cc1	.	-2%
Cc1cc2c(s1)c(C=O)c(C(=O)NCc1ccccc1F)n2C	6%	-5%
CC1Cc2ccccc2N1S(=O)(=O)c1cccc(C(=O)NCc2ccncc2)c1 (centres undefined)	-6%	6%
CCOC(=O)c1c(NC(=O)C2c3ccccc3Oc3ccccc32)sc(C)c1CC	.	-5%
Cc1ccc(Cl)cc1NC(=O)C1CC(=O)Nc2ncnn21 (centres undefined)	-1%	-22%
CN1CCN(C(c2ccccn2)c2cc(Cl)c3cccnc3c2O)CC1 (centres undefined)	-24%	1.3µM*
CCc1nn2c(=O)cc(COC(=O)c3cccc(NC(=O)CCc4ccccc4)c3)nc2s1	.	-9%
SMILES	SARS PLP yeast	Sm TGR block
CCOc1ccc(CCNC(=O)CCc2c(C)nc3c(c(C)nn3-c3ccccc3)c2C)cc1OCC	.	24%
C=CCn1c(O)c(C(CC)=Nc2ccc(N(C)C)cc2)c(=O)[nH]c1=O	-1%	32µM*
CCOC(=O)N1CCN(c2cc(NCCO)c([N+](=O)[O-])c3nonc23)CC1	3%	-4%
Cc1ccc(-n2nnnc2C(Cl)(Cl)c2nnnn2-c2ccc(C)cc2)cc1	-37%	18µM*
C=CCn1c(SCC(=O)NC2CCCC2)nc2scc(-c3ccco3)c2c1=O	7%	11µM*
Fc1ccc(CNC(=S)Nc2ccc(Cl)cc2Cl)cc1	7%	-27%
CCOc1ccc(N2CC(c3nc4ccccc4n3CCCOc3ccc(OC)cc3)CC2=O)cc1 (centres undefined)	.	2%
CCCNC(=O)Cn1c(=O)n(CC2CCC(C(=O)NC)CC2)c(=O)c2sccc21 (centres undefined)	.	1%
NC(=S)N/N=C/c1ccc(C23CC4CC(CC(C4)C2)C3)cc1	?	-7%
Cc1cc2c(C)cc(=O)[nH]c2cc1NC(=O)CCl	0%	10µM*
O=C1C(=O)N(C2CCN(C(=O)c3ccc(F)cc3)CC2)CCN1Cc1ccc(F)cc1	.	-2%
Cc1ccc(NC(=O)C2CCCN(S(=O)(=O)c3ccc4[nH]c(=O)ccc4c3)C2)cc1Cl (centres undefined)	.	8%
CCOC(=O)c1cc(-c2ccco2)nn1-c1ccc(C)cc1	-6%	14µM*
O=C(COC(=O)/C=C/c1ccco1)NCc1ccc2c(c1)OCO2	-6%	35µM*
O=C(C[N+]12CC[N+](CC(=O)c3ccc(F)cc3)(CC1)CC2)c1ccc(F)cc1	0%	-21%
O=C(NCCc1nc2ccccc2n1Cc1c(F)cccc1Cl)c1ccco1	.	-4%
COc1ccc(C(=O)CN2CCN(c3ccc(F)cc3)CC2)cc1OC	5%	35µM*
CCOc1ccccc1NC(=O)Nc1nnc(N(C)Cc2ccccc2)s1	.	2%
Cn1cccc1-c1cc2n(n1)CCC(=O)N2CCCC(=O)NCc1ccc(F)cc1	.	-22%
COc1ccc(C)cc1NC(=O)COc1cc(=O)n(C)c2ccccc12	.	9%
COCCn1nnnc1C(c1cc2c(C)cc(C)cc2[nH]c1=O)N1CCCCCC1 (centres undefined)	-4%	13µM*
COc1cc(CNC(=O)CSCc2nc3cccnc3n2C2CCCCC2)cc(OC)c1OC	.	7%
COCCCn1c(SCc2ccccc2F)nc2c(sc3ccccc32)c1=O	.	2%
CCOc1ccc(CN2CCN(C3CCSCC3)CC2CCO)cc1 (centres undefined)	0%	?
COC(=O)c1ccc(CSc2nc3ccccc3c(=O)n2CC(C)C)o1	-9%	-19%
SMILES	SARS PLP yeast	Sm TGR block
O=C(Nc1cc(Cl)cc(Cl)c1)c1ccc(F)c(S(=O)(=O)NC2CCCCC2)c1	.	8%
COc1ccccc1NC(=O)C1CCN(S(=O)(=O)c2ccc3[nH]c4c(c3c2)CCCCC4)CC1	.	-8%
Oc1cccc(C2c3[nH]c4ccccc4c3CCN2Cc2ccoc2)c1 (centres undefined)	-2%	18µM*
CCN1CCOC(=O)C1CC(=O)Nc1cc(Cl)ccc1C (centres undefined)	.	7.9µM*
COc1ccc(S(=O)(=O)NC(CC(=O)NCCc2ccccc2)c2ccco2)cc1 (centres undefined)	1%	-14%
Cc1cccc(C)c1NC(=S)NCCc1ccc(O)c(O)c1	-1%	7.9µM*
CN(C)c1c(-c2ccccc2)cc(-c2ccccc2)[nH]c1=O	0%	16µM*
CCOc1ccccc1CNC(=O)c1cccn1-c1nnc(N2CCCC2)s1	.	3%
CC(C)CCNC(=O)c1cc([N+](=O)[O-])ccc1N1CCOCC1	26%	-12%
COc1ccc(-c2nc3sc(CCNC(=O)Cc4ccc(F)cc4)c(C)n3n2)cc1	.	8%
N#Cc1cn(-c2ccccc2)nc1-c1ccc2c(c1)OCCO2	3%	-3%
Cc1ccc(Cl)cc1N1CCN(CCCNC(=O)Cn2ncc3c([nH]c4ccccc43)c2=O)CC1	.	-2%
C#CCOCCOCCOCCNc1nc(N2CCN(C(=O)[C@H](CCCCN)n3cc([C@@H](N)CO)nn3)CC2)nc(N2CCN(C(=O)[C@H](Cc3ccc(O)cc3)n3cc([C@@H](N)CC(C)C)nn3)CC2)n1	1%	0%
COc1cc2c(cc1OC)C1O[C@](CCCCN3C(=O)c4ccccc4C3=O)(C2)OC2=C1C(=O)OC1(CCCCC1)C2	-1%[6.58 µM]	4.5µM*
CC(C)[C@H]1CN=C2N(C[C@H](C)NC(=O)CCC3CCCCC3)[C@H](Cc3ccc(O)cc3)CN21	0%	20µM*
O=C(c1ccncc1)N(Cc1ccco1)Cc1cc2ccccc2[nH]c1=O	-4%	-36%
CC1CCN(C(=O)c2ccc3c(c2)N(Cc2ccccc2)C(=O)c2ccccc2S3(=O)=O)CC1	.	2%
O=C1c2ccccc2NC(c2cccc(O)c2)N1O (centres undefined)	1%	-14%
COc1cc(/C=C/C(=O)N2C(=O)c3cccc(N)c3C2=O)cc(OC)c1OC	-19%	-9%
CNc1oc(-c2ccccc2)nc1S(=O)(=O)c1ccc(C)cc1	-5%	0%
CCc1ccccc1N(C)C(=O)Cn1cnc2sc(C)c(S(=O)(=O)N3CCC(C)CC3)c2c1=O	.	9%
O=C(O)c1ccc(N=Nc2c(O)[nH]c3ccc(Br)cc23)cc1	-2%	3%
